Common to all, as to conditions: mRNA level, 48 h; actives raise or lower the signal
Read-out in assay [1]: Glutamate-cysteine ligase catalytic (GCLC), GCLC (gene 2729)
Briefly: LTEA_HepaRG_GCLC: Life Technologies and Expression Analysis (LTEA) Assay for Glutamate-cysteine ligase catalytic (GCLC) using HepaRG (AID 2283498). In short, it runs like this:
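Differentiated human HepaRG cells, plated 48 h then switched to serum-free induction medium, were exposed in duplicate for 48 h to 8 half-log concentrations topping at 100 uM in 0.5% DMSO. GCLC mRNA was quantified by qRT-PCR against ACTB, GAPDH and POLR2A.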

Read-out in assay [2]: growth arrest and DNA damage 45 (GADD45G), GADD45G (gene 10912)
In words: LTEA_HepaRG_GADD45G: Life Technologies and Expression Analysis (LTEA) Assay for growth arrest and DNA damage 45 (GADD45G) using HepaRG (AID 2283499). The procedure, abridged: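 Human hepatic HepaRG line treated 48 h with chemicals (eight concentrations, half-log steps from 100 uM); transcript induction or repression of GADD45G scored by qRT-PCR versus DMSO vehicle.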

Read-out in assay [3]: Glutamate-cysteine ligase regulatory (GCLM), GCLM (gene 2730)
In words: LTEA_HepaRG_GCLM: Life Technologies and Expression Analysis (LTEA) Assay for Glutamate-cysteine ligase regulatory (GCLM) using HepaRG (AID 2283500). The procedure, abridged: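 Differentiated human HepaRG cells exposed 48 h in serum-free induction medium to 8-point half-log concentrations (top 100 uM, 0.5% DMSO), in duplicate. GCLM mRNA quantified by qRT-PCR, normalized to ACTB, GAPDH, POLR2A; bidirectional fitting versus DMSO.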

Read-out in assay [4]: Glutathione S-transferase M3 (GSTM3), GSTM3 (gene 2947)
Briefly: LTEA_HepaRG_GSTM3: Life Technologies and Expression Analysis (LTEA) Assay for Glutathione S-transferase M3 (GSTM3) using HepaRG (AID 2283501). The procedure, abridged:
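Changes in GSTM3 expression, an oxidative-stress marker, were scored by bidirectional curve fitting against 0.5% DMSO vehicle. Human HepaRG cultures received chemicals for 48 h in duplicate, highest concentration 100 uM with half-log dilutions.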

Read-out in assay [5]: Heat shock 70 kDa protein 1 (HSPA1A), gene 3303
In words: LTEA_HepaRG_HSPA1A: Life Technologies and Expression Analysis (LTEA) Assay for Heat shock 70 kDa protein 1 (HSPA1A) using HepaRG (AID 2283502). The procedure, abridged:
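Differentiated human HepaRG cells in serum-free induction medium were exposed in duplicate for 48 h to eight concentrations (top 100 uM, half-log steps, 0.5% DMSO). HSPA1A mRNA was quantified by qRT-PCR, normalized to ACTB, GAPDH and POLR2A, and fitted bidirectionally against DMSO.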

Read-out in assay [6]: Hypoxia-inducible factor 1-alpha (Homo sapiens) (UniProt Q16665)
Briefly: LTEA_HepaRG_HIF1A: Life Technologies and Expression Analysis (LTEA) Assay for Hypoxia-inducible factor 1 (HIF1A) Trancription factor using HepaRG (AID 2283503). The procedure, abridged:
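HepaRG, 48 h exposure, 8-pt half-log series from 100 uM, 0.5% DMSO vehicle, duplicates. Readout: HIF1A transcript by qRT-PCR (Fluidigm array), housekeeping-normalised. Bidirectional curve fit vs DMSO baseline.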

Read-out in a further assay: HGF (gene 3082)
Briefly: LTEA_HepaRG_HGF: Life Technologies and Expression Analysis (LTEA) Assay for Hepatocyte Growth Facto (HGF) using HepaRG (AID 2283505). The procedure, abridged:
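Gain or loss of HGF mRNA in human HepaRG liver cells after 48 h chemical exposure; eight concentrations up to 100 uM with 0.5% DMSO vehicle, quantified by TaqMan qRT-PCR.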

Read-out in assay [7]: Insulin Like Growth Factor 1 (IGF1), IGF1 (gene 3479)
Briefly: LTEA_HepaRG_IGF1: Life Technologies and Expression Analysis (LTEA) Assay for Insulin Like Growth Factor 1 (IGF1) using HepaRG (AID 2283506). In short, it runs like this:
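Differentiated human HepaRG cells were dosed for 48 h in serum-free induction medium with 0.5% DMSO, eight half-log concentrations up to 100 uM, in duplicate. IGF1 mRNA was quantified by qRT-PCR normalized to ACTB, GAPDH, POLR2A; bidirectional fitting versus DMSO.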

Read-out in assay [8]: Interleukin 6 (IL6), IL6 (gene 3569)
In words: LTEA_HepaRG_IL6: Life Technologies and Expression Analysis (LTEA) Assay for Interleukin 6 (IL6) using HepaRG (AID 2283509). The procedure, abridged: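 Differentiated human HepaRG cells, plated 48 h then switched to serum-free induction medium, were exposed in duplicate for 48 h to eight half-log concentrations up to 100 uM in 0.5% DMSO. IL6 mRNA measured by qRT-PCR, normalized to ACTB/GAPDH/POLR2A.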

Read-out in assay [9]: Interleukin 6 Receptor (IL6R), IL6R (gene 3570)
Briefly: LTEA_HepaRG_IL6R: Life Technologies and Expression Analysis (LTEA) Assay for Interleukin 6 Receptor (IL6R) using HepaRG (AID 2283510).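 On AC50: TaqMan qRT-PCR signal normalized to ACTB GAPDH and POLR2A housekeeping genes.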 The procedure, abridged:
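Differentiated human HepaRG cells, plated 48 h then switched to serum-free induction medium, were dosed in duplicate for 48 h at eight half-log concentrations up to 100 uM in 0.5% DMSO. IL6R mRNA quantified by qRT-PCR, normalized to ACTB/GAPDH/POLR2A; bidirectional fit versus DMSO.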

Read-out in assay [10]: Potassium channel subfamily K member 1 (KCNK1), KCNK1 (gene 3775)
Briefly: LTEA_HepaRG_KCNK1: Life Technologies and Expression Analysis (LTEA) Assay for Potassium channel subfamily K member 1 (KCNK1) using HepaRG (AID 2283511). The procedure, abridged: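 Differentiated human HepaRG cells in serum-free induction medium were exposed in duplicate for 48 h to 8 half-log concentrations up to 100 uM in 0.5% DMSO. KCNK1 mRNA was measured by TaqMan qRT-PCR, normalized to ACTB, GAPDH and POLR2A, and fitted bidirectionally versus DMSO.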

Read-out in assay [11]: Keratin 19 (KRT19), KRT19 (gene 3880)
In words: LTEA_HepaRG_KRT19: Life Technologies and Expression Analysis (LTEA) Assay for Keratin 19 (KRT19) using HepaRG (AID 2283512). In short, it runs like this:
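Gene-expression endpoint in the human liver line HepaRG after 48 h exposure to up to 100 uM test chemical with 0.5% DMSO vehicle; KRT19 mRNA by qRT-PCR, analyzed bidirectionally versus DMSO.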

Read-out in assay [12]: JUN Transcription Factor, JUN (gene 3725)
In words: LTEA_HepaRG_JUN: Life Technologies and Expression Analysis (LTEA) Assay for JUN Transcription Factor using HepaRG (AID 2283513). In short, it runs like this: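 Differentiated HepaRG cells were exposed to chemicals for 48 h in serum-free induction medium, 8 concentrations from 100 uM in half-log steps, 0.5% DMSO vehicle, in duplicate. JUN mRNA was quantified by TaqMan qRT-PCR, normalized to ACTB, GAPDH, POLR2A.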

Read-out in assay [13]: Lipase C (LIPC), LIPC (gene 3990)
In words: LTEA_HepaRG_LIPC: Life Technologies and Expression Analysis (LTEA) Assay for Lipase C (LIPC) using HepaRG (AID 2283514). In short, it runs like this: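 Differentiated human HepaRG cells in serum-free induction medium were exposed in duplicate for 48 h to eight concentrations (top 100 uM, half-log steps, 0.5% DMSO). LIPC mRNA was quantified by TaqMan qRT-PCR, normalized to ACTB, GAPDH and POLR2A, with bidirectional fitting versus DMSO.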

Read-out in assay [14]: Lipoprotein lipase (LPL), LPL (gene 4023)
Briefly: LTEA_HepaRG_LPL: Life Technologies and Expression Analysis (LTEA) Assay for Lipoprotein lipase (LPL) using HepaRG (AID 2283515). In short, it runs like this: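 Differentiated human HepaRG cells in serum-free induction medium were exposed in duplicate for 48 h to eight half-log concentrations (top 100 uM) in 0.5% DMSO. LPL mRNA was quantified by TaqMan qRT-PCR, normalized to ACTB, GAPDH and POLR2A.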

Read-out in assay [15]: MicroRNA 122 (MIR122), gene 406906
In words: LTEA_HepaRG_MIR122: Life Technologies and Expression Analysis (LTEA) Assay for MicroRNA 122 (MIR122) using HepaRG (AID 2283516). Further: the transcript read is the microRNA miR-122. The procedure, abridged: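 Differentiated human HepaRG cells were exposed 48 h in serum-free induction medium to eight half-log concentrations (top 100 uM, 0.5% DMSO). Transcript level was measured by TaqMan qRT-PCR, normalized to ACTB, GAPDH and POLR2A, and fitted bidirectionally versus DMSO.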

Read-out in assay [16]: matrix metalloproteinase-10 (MMP10), MMP10 (gene 4319)
Briefly: LTEA_HepaRG_MMP10: Life Technologies and Expression Analysis (LTEA) Assay for matrix metalloproteinase-10 (MMP10) using HepaRG (AID 2283517). In short, it runs like this:
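HepaRG, collagen I, ~100,000 cells/well; serum-free induction medium; 48 h exposure, duplicate, 8-pt half-log to 100 uM, 0.5% DMSO. Readout: TaqMan qRT-PCR, normalized to ACTB/GAPDH/POLR2A; bidirectional fit vs DMSO.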

Read-out in assay [17]: Intercellular Adhesion Molecule 1 (ICAM1), ICAM1 (gene 3383)
In words: LTEA_HepaRG_ICAM1: Life Technologies and Expression Analysis (LTEA) Assay for Intercellular Adhesion Molecule 1 (ICAM1) using HepaRG (AID 2283507). In short, it runs like this:
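Gain or loss of transcript in HepaRG hepatic cells is quantified by qRT-PCR after 48 h chemical exposure (up to 100 uM, half-log steps), with DMSO as baseline.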

Read-out in assay [18]: Insulin-like growth factor-binding protein 1 (IGFBP1), IGFBP1 (gene 3484)
Briefly: LTEA_HepaRG_IGFBP1: Life Technologies and Expression Analysis (LTEA) Assay for Insulin-like growth factor-binding protein 1 (IGFBP1) using HepaRG (AID 2283508). In short, it runs like this:
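mRNA induction or loss was quantified by qRT-PCR after 48 h chemical exposure of human HepaRG cells, with 0.5% DMSO as vehicle and baseline. Concentration-response over eight points up to 100 uM.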

A word on the AC50: it is the concentration giving half of the maximal activity seen.

Activity calls are given as the source filed them. How the source made its calls: active means hit-call score of the fitted dose curve at least 0.9, where 1 is the maximum; inactive means score below 0.9.

Chain of Hypoxia-inducible factor 1-alpha (Homo sapiens) (Q16665 whole entry, looked up): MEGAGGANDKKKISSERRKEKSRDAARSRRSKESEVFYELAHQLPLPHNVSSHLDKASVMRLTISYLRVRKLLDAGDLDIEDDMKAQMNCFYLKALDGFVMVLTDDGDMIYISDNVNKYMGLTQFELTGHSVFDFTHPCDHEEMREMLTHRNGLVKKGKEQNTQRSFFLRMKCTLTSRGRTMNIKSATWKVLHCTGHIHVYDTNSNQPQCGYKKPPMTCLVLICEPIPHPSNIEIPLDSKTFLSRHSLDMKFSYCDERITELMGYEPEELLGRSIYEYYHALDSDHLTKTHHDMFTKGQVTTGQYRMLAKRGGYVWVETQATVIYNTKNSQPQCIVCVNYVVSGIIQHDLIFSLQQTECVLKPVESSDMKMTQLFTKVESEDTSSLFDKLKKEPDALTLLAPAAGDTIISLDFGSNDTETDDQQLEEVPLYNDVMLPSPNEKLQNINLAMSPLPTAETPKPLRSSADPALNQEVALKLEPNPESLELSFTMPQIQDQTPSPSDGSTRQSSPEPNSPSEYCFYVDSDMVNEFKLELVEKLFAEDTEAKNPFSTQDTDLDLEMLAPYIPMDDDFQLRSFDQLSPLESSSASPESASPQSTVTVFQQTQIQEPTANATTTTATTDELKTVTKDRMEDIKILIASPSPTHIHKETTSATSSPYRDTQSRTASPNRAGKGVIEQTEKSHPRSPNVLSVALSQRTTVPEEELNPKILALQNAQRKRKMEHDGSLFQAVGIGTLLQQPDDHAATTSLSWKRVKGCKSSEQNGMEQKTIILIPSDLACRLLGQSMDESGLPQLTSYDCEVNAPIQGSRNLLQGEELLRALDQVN

Consider `O=C(O)CN(CC(=O)O)CC(=O)O`, for which the molecule was called inactive in [1], in [2], in [3], in [4], in assay [5] and in assay [6]. Further, the call (with HGF (gene 3082); in [7]; in [8]; in [9]; in assay [10]; in assay [11]) was inactive. The result in assay [12], in assay [13], in assay [14], in assay [15] and in [16] was inactive.

Take `CN(C)C(=O)NC1(c2ccccc2)CCN(CCC[C@]2(c3ccc(Cl)c(Cl)c3)CCCN(C(=O)c3ccccc3)C2)CC1`: the AC50 in assay [1] is 21.9 µM (active); in assay [2], 20.4 µM (active); in [3], 12.5 µM (active); in assay [5] it was 20.5 µM (active); with HGF (gene 3082), 22.5 µM (active); in [7], 16.4 µM (active). In addition, the AC50 in [8] was 22.7 µM (active); in assay [9], 17.2 µM (active); in assay [10] it was 16.1 µM (active); in assay [11] it was 20.7 µM (active); in assay [12], 20.2 µM (active); in assay [16], 19.4 µM (active). In addition, the outcome in assay [4], in assay [6], in [13], in [14] and in assay [15] was inactive.

On to `O=C1NC(=O)C(c2ccccc2)(c2ccccc2)N1`, for which the outcome (in [1]; in assay [2]; in [3]; in assay [4]; in assay [5]; with HGF (gene 3082)) was inactive. For the same molecule, the call in assay [7], in [17], in assay [8], in assay [9], in [10] and in assay [11] was inactive. For the same molecule, the molecule was called inactive in assay [12], in [13], in [14] and in assay [15].

For the molecule `CC(=O)OC1CC(C)OC(C)O1` (stereo not drawn), the call in assay [1], in assay [2], in [3], in assay [4], in assay [5] and in [6] was inactive. In addition, the molecule was called inactive (with HGF (gene 3082); in [7]; in assay [18]; in assay [8]; in assay [9]; in assay [10]). Further, the call in assay [11], in assay [12], in assay [13], in assay [14], in assay [15] and in [16] was inactive.

For the origin of these results see PubChem BioAssay (EPA / NIEHS).
